Source: the supplement of paper PMC9897528

system: Scedosporium aurantiacum CBS 136046; assay: growth inhibition relative to DMSO control (OD600); higher = more antifungal activity, active = 80 or more; extreme values may be limits of the assay; conditions: 5 µM; 72 h; 37 °C
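Note: conidia screened in RPMI 1640 medium under 5% CO2, growth read by spectrophotometer, medium with 0.5% DMSO serving as the untreated reference.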

SMILES	growth inhibition
COc1cc2c(O)c3c(c(-c4ccc5c(c4)OCO5)c2cc1OC)C(=O)OC3	25% (inactive)
COc1cc(NC(=O)CN2C(=O)NC(c3ccccc3)(c3ccccc3)C2=O)cc(OC)c1	0% (inactive)
N=c1n(CCN2CCCCC2)c2ccccc2n1CC(O)COc1ccc(Cl)cc1Cl (centres undefined)	25.3% (inactive)
CCC(CC)[C@H](NC(C)=O)[C@@H]1[C@H](O)[C@@H](C(=O)O)C[C@H]1NC(=N)N	14.3% (inactive)
OC(Cn1cncn1)(Cn1cncn1)c1ccc(F)cc1F	29.9% (inactive)
O=C(Nc1[nH]c(=O)ncc1F)c1ccccc1	5.77% (inactive)
Cc1ccc(C)c(OCCCCCCN2C[C@H](O)[C@@H](O)[C@H](O)[C@H]2CO)c1	15.9% (inactive)
COc1nc2ccc(Br)cc2cc1[C@@H](c1ccccc1)[C@@](O)(CCN(C)C)c1cccc2ccccc12	43.6% (inactive)
Cc1cc(C)n(O)c(=O)c1	0.961% (inactive)
COc1ccc(CNC(=O)C2CCN([C@H](C)c3cccc4ccccc34)CC2)cc1	9.67% (inactive)
O=P(O)(O)C(CCCc1cccc(Oc2ccccc2)c1)S(=O)(=O)O (centres undefined)	2.84% (inactive)
C[C@H]1[C@@H](c2cccc(C(F)(F)F)c2)OC(=O)N1C(=O)NCc1cncc2ccccc12	11.5% (inactive)
C=C(C)[C@@H]1CC[C@]2(C(=O)O)CC[C@]3(C)[C@H](CC[C@@H]4[C@@]5(C)CC[C@H](O)C(C)(C)[C@@H]5CC[C@]43C)[C@@H]12	1.06% (inactive)
CC1(C)Cc2c(C#N)c(SCCc3ccccc3)nc(N3CCOCC3)c2CO1	27.9% (inactive)
Nc1nnnn1CCOc1c2[nH]c3ccc(Cl)cc3c2cc2c1[nH]c1ccc(Cl)cc12	49.3% (inactive)
O=C(CP(=O)(O)O)NCCc1cccc(Oc2ccccc2)c1	31.5% (inactive)
CCn1cc(C(=O)O)c(=O)c2cc(F)c(N3CCNC(C)C3)c(F)c21 (centres undefined)	4.34% (inactive)
N[C@@H]1CN(c2c(F)cc3c(=O)c(C(=O)O)cn([C@@H]4C[C@@H]4F)c3c2Cl)CC12CC2	7.35% (inactive)
CC(Oc1ccc(Cl)cc1Cl)C(=O)NCc1ccc2c(c1)OCO2 (centres undefined)	17.5% (inactive)
O=c1ccc2ncc(=O)n3c2n1CC3CN1CCC(NCc2cc3c(cn2)OCCC3)CC1 (centres undefined)	0% (inactive)

SMILES	growth inhibition
O=C(O)c1cc(-c2ccccc2)nc2ccccc12	12.6% (inactive)
OB1OCc2c1ccc(Cl)c2F	0.00748% (inactive)
CC1CN(c2ncnc3c2c(-c2ccccc2)cn3-c2ccc(F)cc2)CC(C)O1 (centres undefined)	20.4% (inactive)
CNC(=O)C1O[C@@H](n2cnc3c(NCc4cccc(I)c4)nc(Cl)nc32)[C@H](O)[C@@H]1O (some centres undefined)	3.52% (inactive)
CCc1nc2ccccn2c1C(=O)NCc1ccccc1	13% (inactive)
O=C(NCc1ccc2c3c(cccc13)C(=O)N2)c1cccs1	17% (inactive)
Cc1c[nH]c(=O)nc1NCc1ccccc1	10.8% (inactive)
C[C@H]1CC[C@@]2(O)C(C)(C)[C@@H]3CC[C@@]2(C)[C@H]1C3	12.7% (inactive)
COc1ccc2sc3c(c2c1)NC(C)CNC3=O (centres undefined)	7.39% (inactive)
O=c1nc(N2CCN(CC3CCCCC3)CC2)sc2c([N+](=O)[O-])cc(C(F)(F)F)cc12	28.5% (inactive)
O=C(c1cc(O)nc2ccccc12)N1CCN(c2ccccc2)CC1	5.66% (inactive)
CC(C)(C)c1ccc(OCCn2nc(C(=O)O)c3ccccc3c2=O)cc1	16.2% (inactive)
COc1ccc(C[C@@H](C)[C@@H](C)Cc2ccc(OC)c(OC)c2)cc1OC	8.67% (inactive)
Nc1nc2c(Cc3cccnc3)c[nH]c2c(=O)[nH]1	2.57% (inactive)
Cc1oncc1C(=O)Nc1ccc(C(F)(F)F)cc1	15.6% (inactive)
Nc1cc(-c2nc3ccccc3[nH]2)n[nH]c1=O	1.56% (inactive)
NC(=O)c1ccccc1NC(=O)c1ccc(C(=O)Nc2ccccc2C(N)=O)cc1	11.5% (inactive)
O=C(NCc1ccccc1Cl)c1cnc2ccccc2n1	10.6% (inactive)
O=C(NC(=O)N1CCCc2ccccc21)c1cccc(Cl)c1	5.71% (inactive)
